PLK1 PBD block – qHTS for Inhibitors of PLK1-PDB (polo-like kinase 1 - polo-box domain): Primary Screen; Plk1 PBD binding of FITC phosphopeptide, fluorescence polarization; Serine/threonine-protein kinase PLK1 (Homo sapiens), P53350; Potency, µM, for inactives: max response, negative = inhibition, actives largely listed as inhibitors; hit rate 2.8% among 360,000; also: series mostly up to about 57 µM; % is scaled to controls: 0 for no effect and ±100 for the full control effect; nearly all actives have a fitted effect of over 65% in size
G9a inh – qHTS Assay for Inhibitors of Histone Lysine Methyltransferase G9a; Histone-lysine N-methyltransferase EHMT2 (Homo sapiens), Q96KQ7; G9a H3K9 monomethylation, AlphaScreen, 2 h; Potency, µM (series often up to 102 µM), without a hit: at the top dose activity, negative = inhibition, most hits filed as inhibitors; hit rate 8.8% among 350,000; also: % is scaled to controls: 0 for no effect and ±100 for the full control effect; nearly all actives have a fitted effect of over 75% in size
Target sequence (Q96KQ7 913-1193 limits assumed): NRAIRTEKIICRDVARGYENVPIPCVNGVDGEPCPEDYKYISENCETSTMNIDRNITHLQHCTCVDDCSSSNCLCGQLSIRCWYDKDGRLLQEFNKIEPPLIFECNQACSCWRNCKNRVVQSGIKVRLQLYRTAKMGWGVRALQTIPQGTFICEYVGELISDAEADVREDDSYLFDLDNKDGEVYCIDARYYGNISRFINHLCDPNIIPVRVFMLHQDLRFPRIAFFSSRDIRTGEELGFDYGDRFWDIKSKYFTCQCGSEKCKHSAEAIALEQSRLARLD
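Methyltransferase reactions run at room temperature for 2 h (20 nM enzyme, 500 nM biotin-H3K9 peptide, 20 uM SAM) after a 15 min compound preincubation; product detected by AlphaScreen beads and anti-H3K9me1 antibody.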
Sfp PPTase inh – qHTS Assay for Inhibitors of Bacillus subtilis Sfp phosphopantetheinyl transferase (PPTase); Biochemical Sfp PPTase activity, qHTS; Potency, µM, inactives show largest response in the series, negative = inhibition, most hits filed as inhibitors; hit rate 3.5% among 310,000;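 also: the enzyme is Sfp with the accession as filed and its product quenches rhodamine fluorescence; 0% = enzyme reaction without inhibitor and -100% = no enzyme wells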
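After 15 min at room temperature with compound, 15 nM Sfp received 5 uM rhodamine-CoA plus 12.5 uM BHQ-2-ybbR (50 mM Hepes pH 7.6, 10 mM MgCl2). Rate came from the fluorescence difference over 30 min, ex 525/em 598 nm.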
HP1b chromo inh – HTS for Inhibitors of HP1-beta Chromodomain Interactions with Methylated Histone Tails; AID 540317, 2011; hit rate 0.56% among 390,000; Chromobox protein homolog 1 (Homo sapiens), P83916; Potency, µM (doses to about 114 µM), inactives show at the highest dose activity change, negative = inhibition, actives largely listed as inhibitors; AlphaScreen HP1-beta / biotin-H3K9me3 peptide binding; also: nearly all actives have a fitted effect of over 70% in size
Target sequence (P83916 whole entry, looked up): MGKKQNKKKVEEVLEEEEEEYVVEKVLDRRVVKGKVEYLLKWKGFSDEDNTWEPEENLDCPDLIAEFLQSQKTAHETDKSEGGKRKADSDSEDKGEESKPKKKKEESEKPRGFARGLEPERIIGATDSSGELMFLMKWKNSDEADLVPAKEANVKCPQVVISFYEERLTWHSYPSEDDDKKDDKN
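HP1-beta protein (50 nM final) preincubated 30 min at room temperature with biotinylated H3(1-18)K9me3 peptide (50 nM) in PBS pH 7.4, 0.01% Tween-20, then compound added for 30 min. AlphaScreen streptavidin donor/nickel chelate acceptor beads (10 ug/mL final), 30 min dark, luminescence read.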
BAZ2B inh – qHTS Assay for Inhibitors of BAZ2B | hit rate 4.4% among 360,000 | AlphaScreen BAZ2B-H3K14Ac peptide displacement | AID 504333, 2011 | Potency, µM (highest dose often 114 µM), for the others: top-dose activity change, negative = inhibition, hits mostly inhibitors; also: % is scaled to controls: 0 for no effect and ±100 for the full control effect; nearly all actives have a fitted effect of over 60% in size
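BAZ2B (50 nM) with biotin-H3(5-23)K14Ac peptide (50 nM) in PBS pH 7.4, 0.01% Tween-20, preformed 30 min, then compound 30 min at room temperature; top concentration 110uM. AlphaScreen streptavidin donor/nickel chelate acceptor beads (10 ug/mL final), 20 min dark, signal read.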
JMJD2A Tudor – qHTS Assay for Inhibitors of JMJD2A-Tudor Domain. AlphaScreen JMJD2A-Tudor / H3K4me3 peptide binding. Potency, µM (highest dose often 114 µM), inactives show top-dose activity change, negative = inhibition, most hits filed as inhibitors. hit rate 4.4% among 390,000; also: % is scaled to controls: 0 for no effect and ±100 for the full control effect; nearly all actives have a fitted effect of over 50% in size
* hit, by the source's call; ? = inconclusive; / = no result given; [ ] = dose if it differs, or a comment. Hits are enriched below; roughly 12% of the tested compounds scored in any of these assays. Calls follow the shape of the dose curve; as a rule, active = well fitted curve in the direction sought with a large enough effect; inconclusive = small, poorly fitted or top-dose-only effect, or another doubt; inactive = no such curve, though single readings can be large; an effect the other way counts as inactive or inconclusive. Potency is read from the fitted curve at half-maximal effect.

SMILES | PLK1 PBD block | G9a inh | Sfp PPTase inh | HP1b chromo inh | BAZ2B inh | JMJD2A Tudor
CCN(CC)C(=O)CSc1nc(C)cc(C)c1C#N | ? | ? | -41% | 37% | -20% | -10%
Cc1ccc(C(=O)COC(=O)C(Cc2c[nH]c3ccccc23)NC(=O)c2ccc(C(C)(C)C)cc2)cc1 (stereo not given) | / | ? | / | 6% | -9% | -31%
O=C(CSc1ccsc1[N+](=O)[O-])N1CCCCCC1 | -25% | 45µM* | -9% | 4% | / | -13%
CCc1ccc(NC(=O)Nc2ccccc2OCc2cc(=O)n3ccccc3n2)cc1 | / | 7%[59 µM] | / | 8%[57 µM] | 4% | -16%
COc1ccccc1CNC(=O)c1cn(C)c(=O)c2cc(OC)c(OC)cc12 | 19µM* | -7% | -4% | 2% | -12% | 13µM*
O=S(=O)(c1cccc(-c2n[nH]c(=S)n2Cc2ccccc2)c1)N1CCOCC1 | -10% | / | -26% | 21% | -16% | 20µM*
Cc1ccc(-n2ncc(C(=O)N3CCC(c4ccccc4)C3)c2C2CCN(C(=O)OC(C)(C)C)CC2)cc1 (stereo not given) | / | -38%[59 µM] | / | -8% | -5%[57.1 µM] | ?
CCc1ccc(NC(=O)CC2C(=O)N(c3ccc(Cl)cc3)C(=O)N2Cc2ccco2)cc1 (stereo not given) | / | ? | / | -2% | -13% | -29%
Cc1cc(Nc2ccc(C)c(F)c2)n2ncnc2n1 | -10% | -12%[59 µM] | 14% | 60% | 11% | -4%[57.1 µM]
CC(C)c1nnc(N2C(=O)c3oc4ccccc4c(=O)c3C2c2ccco2)s1 (stereo not given) | -7% | 2%[59 µM] | -26% | 18% | 10% | -11%
O=C(Cn1c(=O)n(Cc2ccccc2)c(=O)c2oc3ccccc3c21)Nc1ccc(Cl)cc1 | / | -7%[59 µM] | / | 29% | -11% | -1%
C=CCOc1ccc2c3c(c(=O)oc2c1)CCCC3 | -3% | / | / | 53% | / | 12%
CCOC(=O)C1=C(C)N=c2sc(=Cc3cc(Cl)c(OCC(=O)O)c(OC)c3)c(=O)n2C1c1ccccc1Cl (stereo not given) | 27µM* | / | / | / | / | /
CCC1=NN(C(=O)c2ccccc2O)C(O)(c2ccccc2)C1 (stereo not given) | -14% | 3% | 9% | 13% | 50µM* | 7.1µM*
COCCCNCCCOc1ccc(C(C)(C)c2ccccc2)cc1 | -3% | 2.8µM* | 56µM* | ? | 45µM* | 6.3µM*
O=C1C2C3C=CC(C3)C2C(=O)N1CCN1CCN(Cc2ccc([N+](=O)[O-])cc2)CC1 (stereo not given) | 21µM* | -4% | 5% | 21% | -13% | ?
Cc1nn(CC(=O)NCc2cccc(F)c2)c(=O)c2c(C)n(-c3ccc(Cl)cc3)nc12 | / | 9%[59 µM] | / | 24%[57 µM] | 0% | -10%
Cc1ccccc1N=Nc1ccc(N=Nc2c(O)ccc3ccccc23)c(C)c1 | / | 1.3µM* | 14% | / | / | /
COc1cc2c(cc1OC)C[N+](C)(C)CC2 | -6% | -10%[12.7 µM] | ? | 9% | -6% | 50µM*
CN(c1ccccc1)S(=O)(=O)c1cccc(NC(=O)CSc2nccc(=O)[nH]2)c1 | -9% | / | / | 7% | / | -18%
COc1cccc(C2C(C(C)=O)=C(O)C(=O)N2CCNCCO)c1 (stereo not given) | / | 24%[12.7 µM] | 16% | / | -17% | /
COc1cc(C(=O)NCC(=O)OCC(=O)Nc2nnc(-c3ccccc3)o2)cc(OC)c1OC | 1% | -4%[59 µM] | / | 12% | ? | 22µM*
CCN(CC(=O)Nc1ccc(S(=O)(=O)N2CCCC2)cc1)Cc1ccccc1 | -2% | 45µM* | / | 28% | 5% | -6%
CCc1nnc(SCc2cccc(Cl)c2)c2cc3sccc3n12 | / | 28%[59 µM] | / | 55% | 8% | 17%
O=S(=O)(Nc1cc(O)cc2cccnc12)c1ccc(Cl)s1 | / | / | -25% | / | / | 79µM*
SMILES | PLK1 PBD block | G9a inh | Sfp PPTase inh | HP1b chromo inh | BAZ2B inh | JMJD2A Tudor
Cc1ccc(NC(=O)CSc2nc(-c3ccco3)nc3cc(=O)[nH]n23)cc1 | / | 9%[59 µM] | / | 8% | -37% | -26%
CCNc1nc(NCC)n2c(SCC(=O)c3ccccc3Cl)nnc2n1 | -13% | ? | 12% | 42% | -17% | -12%
C[C@H](NC(=O)C1CC(=O)N(c2ccc3c(c2)OCCO3)C1)C(=O)NC1CCCC1 (stereo not given in full) | 5% | 2% | 12% | 46% | -11% | -5%
CCC(=O)/C=C1\Sc2ccc(OC)cc2N1CC | ? | 50µM* | 50µM* | 26% | 2% | -15%
COc1ccc(N2CCN(C(=O)c3ccc(NC(=O)c4nsc5ccccc45)cc3)CC2)cc1 | / | 10µM* | / | -13%[57 µM] | ? | ?
CCc1cccc(CC)c1N(COC)C(=O)Cn1c(C)nc2ccccc21 | / | ? | / | 14% | -7% | -12%
Cc1ccc(NC(=O)CCC(=O)NNC(=O)C(C)(C)C)c(C)c1 | -12% | -6% | 10% | 37% | -27% | 0%
COc1ccc2c(c1)sc1ncc(C(=O)NCc3cccc(Cl)c3)c(=O)n12 | / | 13%[59 µM] | / | 10% | 0% | -17%
O=c1c2ccccc2sn1-c1ccccc1F | 3µM* | / | / | / | / | /
COc1cccc(C2C=C(c3ccc(Br)s3)Nc3ncnn32)c1OC (stereo not given) | 0% | 28µM* | ? | 26% | ? | -24%
CC(=O)C1=C(O)C(=O)N(Cc2ccccc2)C1c1cccc([N+](=O)[O-])c1 (stereo not given) | -2% | ? | 8% | 4% | -18% | -4%
Cc1ccc(S(=O)(=O)/N=C2/C=C(Sc3ncn[nH]3)C(=O)c3ccccc32)cc1 | 0.75µM* | 0.56µM* | 3.2µM* | 8.9µM* | 45µM* | 2.8µM*
COc1ccc(C)cc1Nc1n[n+](-c2ccccc2)c(-c2cc(OC)c(OC)cc2Br)s1 | -25% | 40µM* | -28% | 19% | 50µM* | ?
Cc1cc(SCC(N)=O)nc(SCC(=O)c2ccccc2)n1 | ? | 28µM* | 45µM* | 69% | 2% | -4%[57.1 µM]
O=C(CCCN1C(=O)/C(=C/c2cccc(Br)c2)SC1=S)NCCCN1CCOCC1 | -29% | 45µM* | ? | -19% | 10µM* | 45µM*
CCCCCCCn1ccc(=N)cc1 | -1% | 6.3µM* | 10% | 11% | -4% | 13%
O=C(NCCCn1ccnc1)C(=O)NCC(c1cccnc1)N1CCN(c2ccc(F)cc2)CC1 (stereo not given) | -3% | 50µM* | -26% | 28% | 50µM* | -34%
Cc1ccc(C(=O)NCc2ccccn2)cc1Cl | ? | / | 3% | 59% | -12% | -13%

Source: PubChem BioAssay (National Center for Advancing Translational Sciences (NCATS))
